Results on 9 molecules are retold here after PubChem BioAssay.

Assay [1] in a line: HepG2 liver cancer cell viability effects, profiling panel, resazurin fluorescence, 24 h, PK04 Diversity Set (AID 1172). The following applies: higher = more signal.
The nature of assay [2]: basal S. cerevisiae growth modulation, no modifier, primary screen, OD600, strain BY4716, 24 h, basal condition (AID 1173). The following applies: OD600, 24 h, higher = more signal, called active from +8 up or from −8 down.
The nature of assay [3]: MM1S myeloma cell viability, profiling panel, resazurin fluorescence, basal, 24 h, PK04 Diversity Set (AID 1174).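 Further: MM1S multiple myeloma cell line.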 The following applies: higher = more signal, called active from +8 up or from −8 down. Background: Alamar Blue is a resazurin reagent that responds to reducing activity.
For assay [4], the target named is Dihydroorotate dehydrogenase (quinone), mitochondrial (Plasmodium falciparum (isolate 3D7)) (UniProt Q08210). Put plainly: PfDHODH enzyme inhibitors, primary screen, biochemical, C-terminal His tag, absorbance 600 nm (AID 1175).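 Further: recombinant parasite enzyme with a five histidine tag at its C terminus.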 The following applies: DCIP absorbance 600 nm, higher = more signal, called active from +8 up or from −8 down.
Assay [5] is described as follows: P. aeruginosa biofilm formation inhibitors, primary screen, strain PAO1, LB-PBS medium, absorbance 600 nm (AID 1176). The following applies: P. aeruginosa PAO1 growth/biofilm, A600, 12 h; higher = more signal.
Assay [6] in a line: S. cerevisiae RM11-1a growth modifiers, primary screen, strain RM11-1a, OD600, basal, 24 h (AID 1177).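 Further: cultures grown under basal conditions with no added stressor.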 Particulars: OD600, 24 h, higher = more signal, called active from +8 up or from −8 down.
Assay [7] can be described thus: E. coli acrAB mutant growth effects, primary screen, E. coli filamentation inducers, strain DRC39, OD650, 24 h (AID 1178).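 Further: growth measured as culture turbidity by optical density at 650 nm.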 Particulars: higher = more signal, called active from +8 up or from −8 down.
A short description of assay [8]: E. coli acrAB mutant growth effects, primary screen, E. coli filamentation inducers, strain DRC39, OD650, 48 h (AID 1179).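 Further: screen aims at cell division blockers that make cells filament.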 The following applies: E. coli DRC39 delta-acrAB growth, higher = more signal, called active from +8 up or from −8 down.
Assay [9] is described as follows: RPMI8226 myeloma cell viability, profiling panel, resazurin fluorescence, basal, 24 h, PK04 Diversity Set (AID 1180).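 Further: RPMI8826 multiple myeloma cell line at 5000 cells per well.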 Particulars: higher = more signal.
Assay [10] addresses E3 ubiquitin-protein ligase XIAP (Homo sapiens) (UniProt P98170). Nature of the assay: XIAP binders, primary screen, biophysical, small-molecule microarray, fluorescence 635 nm (AID 1181).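 Further: score merges 667 nm emission and signal to noise over triplicate slides.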 The following applies: small-molecule microarray binding, higher = more signal.
Assay [11] has as its system XIP peptide (Xip251-270) binding. Nature of the assay: small-molecule binders of XIP peptide, primary screen, biochemical, small-molecule microarray, fluorescence 635/667 nm, 0.1 µg/mL protein (AID 1182). The following applies: fluorescent protein binding, 635 nm, higher = more signal, called active from +8 up or from −8 down.
In assay [12] the test system is XIP peptide (Xip251-270). Nature of the assay: small-molecule binders of XIP peptide, primary screen, biochemical, small-molecule microarray, fluorescence 635/667 nm, 0.5 µg/mL protein (AID 1183). Particulars: small-molecule microarray binding, fluorescence 635 nm; higher = more signal.
Assay [13] can be described thus: Plasmodium falciparum growth inhibition, primary screen, strain 3D7, DAPI fluorescence, 100 nL (AID 1184).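 Further: parasites grown inside human red blood cells in medium with human serum.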 The following applies: P. falciparum 3D7 growth, 3 d, higher = more signal.
The target of assay [14] is Homeobox protein Hox-A13 (Mus musculus) (UniProt Q62424). Nature of the assay: inhibitors of HoxA13-DNA binding, primary screen, biochemical, fluorescence polarization, labeled oligonucleotide (AID 1185). The following applies: 15 min, higher = more signal, called active from +8 up or from −8 down. Background: Fluorescence polarisation rises when a labelled molecule tumbles more slowly, as on binding a larger partner.

A short description of assay [15]: inhibitors of hydroxyurea-induced Chk1 phosphorylation, primary screen, imaging, HeLa, phospho-Chk1 antibody, percent positive cells (AID 1186). The following applies: hydroxyurea-induced phospho-Chk1 immunofluorescence imaging, higher = more signal.
Assay [16] in a line: inhibitors of hydroxyurea-induced Chk1 phosphorylation, primary screen, imaging, HeLa, phospho-Chk1 nuclear intensity (AID 1187). Particulars: hydroxyurea-induced phospho-Chk1 immunofluorescence imaging, higher = more signal.

Calls of active or inactive are those of the source. Unless noted, how the calls were made is not given here.

Sequence of Dihydroorotate dehydrogenase (quinone), mitochondrial (Plasmodium falciparum (isolate 3D7)) (Q08210 whole entry, looked up): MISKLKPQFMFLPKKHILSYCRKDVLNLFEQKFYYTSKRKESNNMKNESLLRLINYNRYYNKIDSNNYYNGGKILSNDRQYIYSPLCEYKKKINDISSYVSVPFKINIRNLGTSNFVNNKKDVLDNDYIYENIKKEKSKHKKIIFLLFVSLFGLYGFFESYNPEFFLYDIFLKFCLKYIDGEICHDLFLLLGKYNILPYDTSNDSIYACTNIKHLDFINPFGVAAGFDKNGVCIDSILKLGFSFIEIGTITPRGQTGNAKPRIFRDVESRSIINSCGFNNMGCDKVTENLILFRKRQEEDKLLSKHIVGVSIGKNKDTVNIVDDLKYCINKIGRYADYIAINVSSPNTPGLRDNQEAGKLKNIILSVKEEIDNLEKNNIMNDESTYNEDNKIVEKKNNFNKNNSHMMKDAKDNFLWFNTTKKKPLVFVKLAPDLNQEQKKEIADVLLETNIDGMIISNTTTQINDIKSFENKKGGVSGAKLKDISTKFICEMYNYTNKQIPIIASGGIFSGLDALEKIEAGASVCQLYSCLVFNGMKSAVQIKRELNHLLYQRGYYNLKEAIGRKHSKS
Sequence of E3 ubiquitin-protein ligase XIAP (Homo sapiens) (P98170 whole entry, looked up): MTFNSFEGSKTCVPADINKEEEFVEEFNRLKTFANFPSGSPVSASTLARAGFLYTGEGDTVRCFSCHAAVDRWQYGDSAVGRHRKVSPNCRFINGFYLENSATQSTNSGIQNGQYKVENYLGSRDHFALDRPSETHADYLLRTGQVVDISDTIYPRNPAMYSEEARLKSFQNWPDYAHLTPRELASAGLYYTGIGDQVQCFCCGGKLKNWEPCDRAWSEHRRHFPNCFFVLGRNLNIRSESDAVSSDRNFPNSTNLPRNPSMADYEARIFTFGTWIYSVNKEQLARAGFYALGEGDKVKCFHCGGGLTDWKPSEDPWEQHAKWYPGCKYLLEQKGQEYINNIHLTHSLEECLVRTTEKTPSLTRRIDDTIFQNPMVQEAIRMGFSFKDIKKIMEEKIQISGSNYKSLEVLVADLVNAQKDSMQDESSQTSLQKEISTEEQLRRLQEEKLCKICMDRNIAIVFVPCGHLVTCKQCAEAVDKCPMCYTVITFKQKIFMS
Sequence of Homeobox protein Hox-A13 (Mus musculus) (Q62424 whole entry, looked up): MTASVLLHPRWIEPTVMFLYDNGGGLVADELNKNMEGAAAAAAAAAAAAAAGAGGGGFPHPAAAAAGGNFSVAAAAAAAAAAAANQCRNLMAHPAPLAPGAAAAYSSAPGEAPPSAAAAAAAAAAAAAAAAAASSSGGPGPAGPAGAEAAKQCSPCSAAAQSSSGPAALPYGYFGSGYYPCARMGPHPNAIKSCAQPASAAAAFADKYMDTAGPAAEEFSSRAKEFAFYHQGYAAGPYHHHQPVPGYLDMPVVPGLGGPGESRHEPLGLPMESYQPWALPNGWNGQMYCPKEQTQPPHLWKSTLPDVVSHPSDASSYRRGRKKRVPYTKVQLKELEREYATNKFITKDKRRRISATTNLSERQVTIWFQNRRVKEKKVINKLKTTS

Take `CC1CC/C=C\[C@H]2OC34C=CCN(Cc5ccccc5)C(=O)[C@H]3N(CCCCCCO)C(=O)[C@@H]4C2C(=O)O1` (some centres undefined): the z-score in assay [1] was 0.279; in assay [2] it was -0.885 (inactive); in assay [3], 0.507 (inactive); in assay [5], -1.06 (inactive); in assay [6] it was -0.38 (inactive); in [7], 0.608 (inactive). For the same molecule, the z-score in assay [8] was 1.01 (inactive); in assay [9], 1.15; in assay [13], -0.147; in assay [14], -5.85 (inactive); in [15], 0.0339 (inactive); in assay [16], 0.0311 (inactive). Besides, the composite z-score in [4] is 0.285 (inactive); in assay [10] it was -0.0741; in [11], 1.32 (inactive); in assay [12] it was -0.367.

As to `C=C(CCCC)/C(=C/C[C@@H](OC(C)=O)c1ccc(CO)o1)c1cnc2ccccc2c1`, the z-score is -1.53 in assay [1]; -0.293 (inactive) in assay [2]; -0.291 (inactive) in [3]; 0.0022 (inactive) in assay [5]; 0.324 (inactive) in [6]; -1.1 (inactive) in assay [7]. The z-score was -0.856 (inactive) in assay [8]; -0.521 in assay [9]; -1.38 in [13]; -4.99 (inactive) in assay [14]; 0.196 (inactive) in [15]; -0.109 (inactive) in [16]. In addition, the composite z-score in assay [4] is -6.85 (inactive); in assay [10], 0.1; in [11] it was 0.714 (inactive); in assay [12], 0.811.

Turning to `CN(C)CCCCNC(=O)[C@H]1C[C@H]2C(=O)N3CCC[C@H]3C(=O)N2[C@H]1c1cccc(OCCO)c1`, the z-score in assay [1] was -0.0329; in [2], 0.949 (inactive); in assay [3] it was 0.299 (inactive); in [5], 0.202 (inactive); in assay [6], 1.76 (inactive); in assay [7], -0.0332 (inactive). Besides, the z-score is -0.536 (inactive) in [8]; -0.116 in assay [9]; 0.0172 in assay [13]; -3.86 (inactive) in [14]; -0.322 (inactive) in assay [15]; 0.0695 (inactive) in assay [16]. Further, the composite z-score is 0.483 (inactive) in assay [4], 0.906 in assay [10], 0.683 (inactive) in assay [11] and 0.629 in assay [12].

Take `O=C(NC1CC1)[C@@H]1c2ccccc2C(=O)N(CC23CC4CC(CC(C4)C2)C3)[C@H]1c1ccc(CO)cc1`: the z-score in assay [1] was 0.658; in assay [2] it was -0.498 (inactive); in assay [3] it was 0.74 (inactive); in assay [5], 0.338 (inactive); in assay [6], 0.123 (inactive); in [7], -0.0508 (inactive). Also, the z-score in [8] is -0.428 (inactive); in assay [9] it was 1.07; in [13], -2.22; in [14] it was -5.05 (inactive); in assay [15], -0.0001 (inactive); in assay [16], 0.169 (inactive). Also, the composite z-score in assay [4] was -0.329 (inactive); in [10], 0.141; in [11] it was 0.383 (inactive); in assay [12], 0.686.

Consider `O=C1O[C@H](c2ccccc2)[C@H](c2ccccc2)N2[C@H]1[C@@H](C(=O)N1CCN(c3ncccn3)CC1)[C@]1(C(=O)Nc3ccc(C#CCCO)cc31)[C@H]2c1ccc(O)cc1`, for which the z-score in [1] is 0.0071; in [2], 0.298 (inactive); in assay [3], 0.34 (inactive); in [5] it was 0.462 (inactive); in assay [6], 0.254 (inactive); in [7] it was -0.386 (inactive). The z-score in [8] was -0.395 (inactive); in assay [9] it was 0.186; in [13], -0.707; in [14], -2.81 (inactive); in assay [15], -0.114 (inactive); in [16], -0.212 (inactive). Further, the composite z-score in assay [4] is 0.438 (inactive); in assay [10] it was -0.088; in assay [11], -0.224 (inactive); in assay [12], 0.726.

Turning to `O=C1O[C@@H](c2ccccc2)[C@@H](c2ccccc2)N2[C@@H](c3ccc(OCCO)cc3)[C@]3(C(=O)Nc4ccc(C#CC5(O)CCCCCC5)cc43)[C@@H](C(=O)O)[C@H]12`, the z-score in assay [1] was -0.253; in [2], -0.431 (inactive); in assay [3], 1.12 (inactive); in [5], 1.27 (inactive); in assay [6] it was 3.11 (inactive); in assay [7] it was 0.876 (inactive). Further, the z-score in assay [8] was 1.06 (inactive); in assay [9], -0.121; in assay [13], -0.0628; in assay [14], -6.03 (inactive); in assay [15], -0.167 (inactive); in [16] it was 0.0604 (inactive). Moreover, the composite z-score in assay [4] is -2.17 (inactive); in assay [10], -0.148; in [11], 2.23 (inactive); in assay [12], 0.688.

For `COC(=O)[C@@]1(Cc2ccc(OC)cc2)[C@H]2c3cc(C(=O)N4CCCC4)n(Cc4ccc(Cl)c(C(F)(F)F)c4)c3C[C@H]2CN1C(=O)c1ccccc1`, the z-score in [1] was 0.27; in assay [2], 0.681 (inactive); in [3] it was -0.267 (inactive); in assay [5] it was 0.135 (inactive); in [6] it was 0.276 (inactive); in assay [7], -0.88 (inactive). Further, the z-score in assay [8] was 0.404 (inactive); in [9] it was -0.859; in assay [13], -1.37; in [14], 0.806 (inactive); in assay [15] it was -0.842 (inactive); in [16] it was -0.559 (inactive). Besides, the composite z-score in [4] was -0.902 (inactive); in [10] it was -0.064; in [11] it was 0.151 (inactive); in [12], 0.45.

With `O=C1O[C@@H](c2ccccc2)[C@@H](c2ccccc2)N2[C@@H](c3ccccc3OCCO)[C@]3(C(=O)Nc4ccc(C#CCCO)cc43)[C@@H](C(=O)NC[C@H](O)c3ccccc3)[C@H]12`, the z-score in assay [1] was 0.5; in assay [2], 1.29 (inactive); in [3] it was 0.253 (inactive); in [5], 0.614 (inactive); in assay [6], 2.96 (inactive); in [7], 0.797 (inactive). In addition, the z-score in assay [8] is 0.367 (inactive); in assay [9], -2.7; in [13], -1.81; in [14], -3.98 (inactive); in assay [15], 0.0469 (inactive); in assay [16] it was 0.144 (inactive). Besides, the composite z-score in [4] is 0.873 (inactive); in assay [10], -0.0669; in [11], 0.798 (inactive); in assay [12] it was 0.816.

On to `O=C1N(CCS(=O)(=O)c2ccccc2)c2ccccc2C[C@]12N=C(c1ccc(OCCCO)cc1)O[C@@H]2c1ccccc1`, for which the z-score in assay [1] is -0.285; in assay [2] it was 0.376 (inactive); in [3], -2.11 (inactive); in [5], 0.575 (inactive); in assay [6] it was 2.74 (inactive); in assay [7] it was 0.39 (inactive). For the same molecule, the z-score was -0.0504 (inactive) in assay [8]; -0.885 in [9]; -2.3 in assay [13]; -4.51 (inactive) in [14]; -0.36 (inactive) in assay [15]; -0.357 (inactive) in [16]. Moreover, the composite z-score in assay [4] is -2.58 (inactive); in [10], 0.311; in [11], 0.412 (inactive); in assay [12] it was 0.811.
